ClpP mod: qHTS Assay for Activators of ClpP; actives 1.9% (n = 340,000); purified B. subtilis ClpP, FRET peptide cleavage, 20 min; Potency, µM (top dose mostly 57.5 µM), without a hit: at the top dose activity change, negative = active; ATP-dependent Clp protease proteolytic subunit (Bacillus subtilis (strain 168)), P80244; active = well fitted falling curve with a large enough effect; inconclusive = small, poorly fitted or top-dose-only effect; inactive = no such curve, though single readings can be large or run the other way; also: potency is read from the fitted curve at half-maximal effect; the source files actives as falling curves though it sought activators and does not explain the sign; nearly all actives have a fitted effect of over 65% in size
Target sequence (P80244 whole entry, looked up): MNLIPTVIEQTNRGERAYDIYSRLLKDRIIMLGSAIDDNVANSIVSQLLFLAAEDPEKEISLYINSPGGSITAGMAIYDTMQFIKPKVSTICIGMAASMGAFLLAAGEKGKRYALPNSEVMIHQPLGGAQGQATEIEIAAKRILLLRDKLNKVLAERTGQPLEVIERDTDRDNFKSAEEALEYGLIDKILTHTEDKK
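Purified B. subtilis ClpP, 10 microg/mL final in Tris/HCl pH8 with KCl, BSA, glycerol and Tween-20, cleaved an Abz/nitrotyrosine-quenched decapeptide. Fluorescence (ex 320, em 430) was read at 0 and 20 min at room temperature. Delta was normalized to 5.8 microM ADEP and DMSO/no-enzyme controls.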
DT40 TDP1 CPT: DT40-hTDP1 cell growth loss with CPT. AID 686979. actives 12% (n = 420,000). chicken DT40 Tdp1-/-;hTDP1 cells + 20 nM CPT, ATP luminescence, 48 h. Potency, µM (top dose mostly 46.2 µM), inactives show at the top dose activity change, negative = growth inhibition, most hits filed as inhibitors; also: potency is read from the fitted curve at half-maximal effect; % is scaled to controls: 0 for no effect and ±100 for the full control effect; nearly all actives have a fitted effect of over 55% in size
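Chicken DT40 Tdp1-/- cells complemented with human TDP1, 400 cells/well, exposed to compounds plus 20 nM camptothecin for at least 48 h at 37 C; viability read as ATP content by CellTiter-Glo luminescence.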
IL-1B inflam inh: inhibitors of inflammasome signaling (IL-1 beta secretion) | THP-1 LPS/ATP IL-1B secretion, AlphaLISA, 16 h; stronger effect = lower value | activity change, % at 57.5 µM | actives 4.7% (n = 360,000); in the data active = activity change below about -50%; inconclusive = mostly about -30% to -49%; also: % is scaled to controls: 0 for no effect and ±100 for the full control effect
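THP-1 cells pretreated 1 hr with compounds (up to 57.5 uM final), then stimulated with LPS (250 ng/mL final) plus ATP (1.25 mM final); secreted IL-1B measured by AlphaLISA after 16 hr, decreased signal indicating inhibition.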
TDP1 cell noCPT: qHTS for Inhibitors of human tyrosyl-DNA phosphodiesterase 1 (TDP1): qHTS in cells in absence of CPT; actives 15% (n = 420,000); Potency, µM (top dose mostly 46.2 µM), inactives show top-dose activity change, negative = growth inhibition, hits mostly inhibitors; DT40 Tdp1-/- hTDP1 cells, no CPT, ATP luminescence, 48 h; also: potency is read from the fitted curve at half-maximal effect; % is scaled to controls: 0 for no effect and ±100 for the full control effect; nearly all actives have a fitted effect of over 55% in size
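Chicken DT40 Tdp1-/- cells stably complemented with human TDP1 were seeded at 400 cells/well with DMSO in place of 20 nM camptothecin. After compound pinning, cells grew at least 48 hr at 37 °C; viability read by CellTiter-Glo luminescence.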
D3 ag: agonists of human D3 dopamine receptor | D3R DiscoveRx beta-arrestin cells, luminescence, 90 min | actives 0.58% (n = 410,000) | P35462 | AID 652048 | max activation, %; in the data active = max activation above about 30%; also: 0% is about no effect
Target sequence (P35462 whole entry, looked up): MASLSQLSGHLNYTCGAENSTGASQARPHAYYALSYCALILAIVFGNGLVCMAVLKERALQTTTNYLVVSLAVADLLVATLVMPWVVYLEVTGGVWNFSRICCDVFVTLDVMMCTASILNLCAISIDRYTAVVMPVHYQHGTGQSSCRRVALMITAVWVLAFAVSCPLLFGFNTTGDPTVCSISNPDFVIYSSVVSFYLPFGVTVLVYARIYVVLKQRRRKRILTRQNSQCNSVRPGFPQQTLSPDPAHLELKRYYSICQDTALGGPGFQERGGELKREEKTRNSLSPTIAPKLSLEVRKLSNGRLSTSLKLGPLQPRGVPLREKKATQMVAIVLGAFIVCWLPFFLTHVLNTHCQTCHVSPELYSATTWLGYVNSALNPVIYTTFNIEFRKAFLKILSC
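Agonist mode: compounds and dopamine controls were applied to plated cells for 90 min at 37 degrees C after an overnight attachment at 1500 cells/well. Luminescent read-out followed 30 - 60 minutes at room temperature with DiscoveRx detection reagent.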
DRD3 antagonist: blocks the human D3 dopamine receptor; actives 2.5% (n = 360,000); max response, negative = inhibition, %; AID 652054; D3R cells, DiscoveRx beta-arrestin luminescence, antagonist mode; stronger effect = lower value; P35462; in the data active = max response below about -50%; inconclusive = no clear call, values can overlap the other calls; also: % is scaled to controls: 0 for no effect and ±100 for the full control effect
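Cells plated overnight at 1500 cells/well, then exposed to library compounds with dopamine controls for 90 minutes at 37 degrees C. DiscoveRx reagent added for 30–60 minutes at room temperature; luminescence read, quantitative HTS format.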
Numbers without * were called inactive; ? = inconclusive; . = no result shown; ! = not active in a repeat. Rows were chosen to be rich in hits. Some 21% of all compounds tested hit in one or more screens of this group. Unless noted, calls follow the shape of the dose curve; as a rule, active = well fitted inhibition curve with a large enough effect; inconclusive = small, poorly fitted or top-dose-only effect; inactive = flat fitted curve, though single readings scatter.

SMILES	ClpP mod	DT40 TDP1 CPT	IL-1B inflam inh	TDP1 cell noCPT	D3 ag	DRD3 antagonist
CCOC(=O)c1ccc(S(=O)(=O)NNc2ccc(C(F)(F)F)cn2)cc1	0.6%	-18.8%	14.8	20.1%	5.5	18.0
NC(=O)c1sc2nc3c(c(-c4cccnc4)c2c1N)CCC3	0.5%	?	65.1	-9.4%	10.9	12.5
CCCCN(C)S(=O)(=O)c1ccc(C(=O)N=c2sc3cc(NC(C)=O)ccc3n2C)cc1	-10.2%	?	5.5	-85.6%	1.5	?
COc1ccccc1NC(=O)N(CCN1CCOCC1)Cc1cc2cc(C)cc(C)c2[nH]c1=O	.	1.5%	-27.7	-29.2%	1.5	-2.8
O=C(/C=C/c1ccc(F)cc1)NC(=S)NNC(=O)[C@H]1C[C@@H]1c1ccccc1	1.2%	?	18.3	23.1µM*	-6.9	-12.3
CCn1cc(C(=O)NCCc2ccc(Cl)cc2)c(=O)c2ccc(C)nc21	-1.9%	-23.2%	-4.0	?	8.5	-3.8
CN(CC(=O)Nc1ccccc1Br)C(=O)c1ccccc1OCc1ccc(F)cc1	-3.2%	?	-29.7	?	-1.8	-6.2
CN(CC(=O)Nc1ccc(N2CCOCC2)cc1)C(=O)Cc1ccccc1	0.9%	?	2.9	-23.3%	4.7	12.3
COc1ccc(Cl)cc1NC(=O)CC(=O)Nc1cc(Cl)ccc1OC	.	-1.8%	9.1	-28.9%	-5.9	-25.6
CCOc1ccc(-c2nc(Cn3c(=O)cc(C)c4c(C)nn(-c5ccc(C)cc5)c43)c(C)o2)cc1	1.1%	-17.3%	.	0.8%	0.7	.
COc1ccc(OC)c(CCNC(=O)Cn2cccc2C(=O)c2ccccc2C)c1	.	?	0.0	8.2µM*	-2.4	-4.7
O=C(C[n+]1ccncc1)c1ccc(Br)cc1	-3.6%	?	.	?	.	.
OCc1cn(-c2ccccc2)nc1-c1ccc(Br)cc1	-2.8%	-1.8%	-8.1	-1.2%	4.1	10.7
COc1cc2c(cc1OC)CN(C(=O)C1CCCN1S(=O)(=O)c1ccc(F)cc1)CC2 (stereo unspecified)	0.6%	-9.6%	-8.8	-18.3%	-16.1	-9.4
COc1ccc(NC(=O)CN2CCN(c3nc(-c4ccc(F)cc4)cs3)CC2)c(OC)c1	.	?	25.6	?	5.2	14.1
Nc1nc(Cl)cc(N2CCC(c3cc(-c4ccc(Cl)cc4)n[nH]3)CC2)n1	-0.7%	3.55µM*	-5.6	2.82µM*	14.5	34.4
COCCN(C(=O)CCC(=O)Nc1nccs1)C(C(=O)NC(C)(C)C)c1ccc(F)cc1 (stereo unspecified)	.	-27.2%	14.3	-34.5%	7.2	9.3
Cc1cccc(N(CC(=O)NC2CCCC2)C(=O)c2cc3cc4cccc(C)c4nc3s2)c1C	-20.9%	18.4µM*	?	16.4µM*	-14.9	-28.4
CCn1c(SCC(=O)NC2CCCC2)nnc1C(C)C	.	3.0%	-5.9	-4.7%	5.1	4.5
Cc1ccc(NC(=O)c2nc[nH]c2C(=O)N2CCc3ccccc3C2)cc1	28.0%	-24.8%	1.4	-24.9%	13.5	13.0
O=C(NC(=S)NNC(=O)c1ccco1)c1ccc(Br)cc1	-2.4%	?	34.7	?	14.6	0.0
CN(c1ccccc1)S(=O)(=O)c1ccc(C(=O)NCc2ccco2)cc1	-0.2%	?	9.0	16.4µM*	-2.3	-3.8
Cc1cccc(N2CCN(C(=O)CSc3ccsc3[N+](=O)[O-])CC2C)c1 (stereo unspecified)	-1.3%	-1.4%	-73.2*	?	13.0	-12.2
COc1ccc(NC(=O)CC2C(=O)N(c3cccc(C)c3)C(=O)N2Cc2cccnc2)cc1 (stereo unspecified)	0.8%	?	.	-17.7%	2.3	.
CCOC(=O)C1CCCN(S(=O)(=O)c2ccc3c(c2)CC(C)N3C(=O)C2CC2)C1 (stereo unspecified)	-0.2%	18.4µM*	-13.1	-18.9%	0.7	6.6
SMILES	ClpP mod	DT40 TDP1 CPT	IL-1B inflam inh	TDP1 cell noCPT	D3 ag	DRD3 antagonist
O=C(O)C1CCN(C(=O)CSc2nc3ccccc3s2)CC1	.	?	43.8	?	16.5	2.2
CC(=O)Nc1ccc(S(=O)(=O)N(Cc2ccccc2)c2ccccc2F)cc1	.	-11.4%	17.0	?	1.0	-21.0
CC(Nc1ccc(S(=O)(=O)N2CCN(C)CC2)cc1[N+](=O)[O-])c1ccccc1 (stereo unspecified)	0.2%	16.4µM*	-13.0	23.1µM*	6.2	14.6
Cc1ccc(C)c(NC(=O)CN(Cc2ccccc2)S(=O)(=O)c2ccc3nc(C)sc3c2)c1	-2.9%	?	.	?	0.8	.
O=C(CSc1ccc(Cl)cc1)c1ccco1	-1.0%	16.4µM*	-28.3	23.1µM*	-14.5	-74.4*
CCCCn1nc(C(=O)NC2CCCCC2)c2ccccc2c1=O	-3.9%	?	-7.7	11.6µM*	-5.4	-13.8
COc1ccc(C(=O)/C=C/C(=O)N(CC(=O)NCCC(C)C)Cc2cccs2)c(O)c1	-1.4%	1.84µM*	-87.6*	?	1.5	-10.7
CCN1CCN(C(=S)c2ccc(Br)cc2)CC1	-0.6%	-19.1%	-5.9	2.1%	-23.6	-54.8*
CCOc1ccc(-c2nc3c(C#N)c[nH]n3c2NC2CCCC2)cc1	0.3%	10.3µM*	.	16.4µM*	1.3	.
CC(C)C[C@H](NC(=O)N1CCn2c1nc1ccccc12)C(=O)NCc1ccc2c(c1)OCO2	0.5%	?	-7.0	?	1.5	10.0
CC(=O)N1c2ccccc2C(C)(c2ccc(C)cc2)CC1(C)C (stereo unspecified)	2.1%	.	.	.	-6.9	.
CCOc1ccc(S(=O)(=O)NCCC(=O)N(C)Cc2cccs2)cc1	0.7%	-23.7%	6.2	?	7.0	18.6
Oc1ccc(-c2n[nH]c(C(F)(F)F)c2-c2ccccc2)c(O)c1	.	1.84µM*	-78.1*	1.64µM*	7.1	11.1
CN(c1ccccc1)S(=O)(=O)c1ccc(NC(=O)c2ccc(F)cc2)cc1	.	-12.2%	-85.7*	?	-3.1	-6.8
O=C(COc1ccc2c(c1)oc(=O)c1ccccc12)NCCN1CCOCC1	4.3%	28.6%	-4.6	-0.5%	3.1	3.4
